# GSH bead fluor: compound fluoresces at 488/530 nm on GSH beads | GSH beads flow cytometry, compound fluorescence 488/530 nm; stronger effect = higher value | fluorescence (KMESF) at 10 µM | 190,000 compounds, 0.25% hits | AID 1776; in the data active means fluorescence above about 89;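 further: glutathione beads carrying GST-tagged Bcl family fusion proteins plus one bare bead set; values are compound well signal with DMSO vehicle wells as background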
# RGS8-Gao reg: regulators of human RGS8-Galphao interaction; multiplexed bead flow cytometry, RGS8-Galphao binding; actives lie on both sides; response (percent of control binding), % at 10 µM; 220,000 compounds, 0.34% hits; AID 1423; in the data active means response below about 60% or above about 140%; inactive means in between;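 further: Galphao activated as the GDP aluminium fluoride complex binding bead-coupled RGS8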
# Avidin bead fluor: compound fluoresces at 488/530 nm on avidin beads | AID 1775 | fluorescence (KMESF) at 10 µM | compound fluorescence 488/530 nm, flow cytometry; stronger effect = higher value | 220,000 compounds, 0.38% hits; in the data active means fluorescence above about 47
# RGS4-Gao reg: modulates binding of RGS4 to human Galphao; Multiplexed bead flow cytometry; actives lie on both sides; binding response (% of control), % at 10 µM; 220,000 compounds, 0.33% hits; AID 1415; in the data active means binding response below about 49% or above about 150%; inactive means in between;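 further: fluorescent Galphao activated with aluminum fluoride binding bead-coupled RGS4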
# RGS7-Gao: human RGS7-Galphao interaction regulation. P09471. Multiplexed bead flow cytometry, RGS7-Galphao binding; actives lie on both sides. binding response (% of control), % at 10 µM. 220,000 compounds, 0.35% hits; in the data active means binding response below about 49% or above about 150%; inconclusive means no clear call, values can overlap the other calls; inactive means in between;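 further: fluorescent Galphao held in activated GDP-AlF4 state binding bead-coupled RGS7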
# RGS16-Gao: regulators of human RGS16-Galphao interaction | O15492+P09471 | bead-based flow cytometry RGS16-Galphao binding, fluorescence; actives lie on both sides | binding response (% of control), % at 10 µM | 220,000 compounds, 0.38% hits | AID 1441;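 further: Galphao activated by GDP with aluminum fluoride before binding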
# Target sequence (O15492 whole entry, looked up): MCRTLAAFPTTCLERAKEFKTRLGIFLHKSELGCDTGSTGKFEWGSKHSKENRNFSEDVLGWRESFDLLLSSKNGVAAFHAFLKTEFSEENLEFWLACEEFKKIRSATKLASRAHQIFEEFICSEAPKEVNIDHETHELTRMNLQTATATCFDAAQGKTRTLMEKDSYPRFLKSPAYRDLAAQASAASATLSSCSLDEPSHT
# Target sequence (P09471 whole entry, looked up): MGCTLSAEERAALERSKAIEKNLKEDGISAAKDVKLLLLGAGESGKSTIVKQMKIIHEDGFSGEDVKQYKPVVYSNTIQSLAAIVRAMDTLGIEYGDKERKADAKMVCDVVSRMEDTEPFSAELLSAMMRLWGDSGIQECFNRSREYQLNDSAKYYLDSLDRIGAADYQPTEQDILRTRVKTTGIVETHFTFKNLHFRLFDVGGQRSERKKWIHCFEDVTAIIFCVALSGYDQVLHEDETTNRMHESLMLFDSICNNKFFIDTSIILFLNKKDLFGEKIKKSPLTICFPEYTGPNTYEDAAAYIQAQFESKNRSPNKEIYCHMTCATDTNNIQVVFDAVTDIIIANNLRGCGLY
# RGS-Gao: modulates binding between human RGS4 and Galphao; 1,600 compounds, 99% hits; shares compounds with RGS16-Gao; RGS4–Galpha-o binding response, % at 10 µM; multiplexed bead flow cytometry, RGS–Galpha-o binding; AID 1504;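 further: fluorescently labeled Galpha-o bound to GDP with aluminium fluoride binding biotinylated RGS beads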
# Biotin-avidin: counter-screen: compounds disrupting biotin binding to avidin beads; shares compounds with RGS16-Gao; streptavidin beads, fluorescein-biotin binding, flow cytometry; inhibition, % at 10 µM; 1,700 tested, under 10 active;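 active means inhibition above 50%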;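 further: median green fluorescence of gated singlet beads compared with DMSO control wells; 0% = DMSO wells and 100% = complete loss of bead fluorescence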
# RGS8-Gao single: confirmation of regulators of human RGS8-Galphao interaction; shares compounds with RGS16-Gao; bead-based flow cytometry RGS8-Galphao binding, fluorescence; actives lie on both sides; binding response (% of control), % at 10 µM; 1,700 compounds, 3% hits; AID 1836; in the data active means binding response below about 72% or above about 130%; inactive means in between;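 further: Galphao activated as GDP AlF4 complex before binding bead RGS8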
# RGS7-Gao confirm: RGS7-Galphao interaction regulation, single point confirmation; 1,700 compounds, 7.8% hits; bead-based flow cytometry RGS7-Galphao binding; actives lie on both sides; response (percent of control binding), % at 10 µM; shares compounds with RGS16-Gao; in the data active means response below about 75% or above about 130%; inactive means in between;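 further: fluorescent Galphao activated with GDP and aluminum fluoride binding bead-coupled RGS7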
# RGS16-Gao single: confirmation of regulators of human RGS16-Galphao interaction | shares compounds with RGS16-Gao | bead-based flow cytometry, RGS16-Galphao binding; actives lie on both sides | response (% of control binding), % at 10 µM | 1,700 compounds, 4% hits; in the data active means response below about 74% or above about 130%; inactive means in between;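 further: Galphao activated as the GDP aluminium fluoride complex binding bead-coupled RGS16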
# RGS4-Gao single: RGS4-Galphao interaction regulation, single point confirmation; shares compounds with RGS16-Gao; RGS4-Galphao binding, multiplexed bead flow cytometry; actives lie on both sides; binding response (% of control), % at 10 µM; 1,700 compounds, 4% hits; in the data active means binding response below about 74% or above about 130%; inactive means in between
# RGS19-Gao conf: confirmation of regulators of human RGS19-Galphao interaction | 1,700 compounds, 5% hits | response (percent of control binding), % at 10 µM | shares compounds with RGS16-Gao | bead-based flow cytometry RGS19-Galphao binding; actives lie on both sides; in the data active means response below about 50% or above about 160%; inactive means in between;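 further: 100% = no compound control and 0% = blank background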
# * marks the source's active call; other numbers are inactive results; ? = inconclusive; . = no result shown; [ ] = remark or other dose. This is a sample that favours compounds with a hit; in the whole collection about 1.2% have one here. Unless noted, how the calls were made is not given here.
SMILES,GSH bead fluor,RGS8-Gao reg,Avidin bead fluor,RGS4-Gao reg,RGS7-Gao,RGS16-Gao,RGS-Gao,Biotin-avidin,RGS8-Gao single,RGS7-Gao confirm,RGS16-Gao single,RGS4-Gao single,RGS19-Gao conf
COc1ccc(NC(=O)C2CCC(CNS(=O)(=O)c3cccs3)CC2)cc1 (stereo not drawn),13,100,8,100,98,99,.,.,.,.,.,.,.
CCNC(=O)C(Sc1ccccc1)c1ccccc1 (stereo not drawn),21,130,21,106,105,252*[activator],106*,0,101,105,99,101,92
CCNC(=O)c1c(NC(=O)C2COc3ccccc3O2)sc2c1CCCC2 (stereo not drawn),22,185*[activator],3,170*[activator],155*[activator],-528,.,0,105,110,104,105,95
COc1ccc(N2CCN(C(CNC(C)=O)c3ccco3)CC2)cc1 (stereo not drawn),14,103,10,107,106,108,.,.,.,.,.,.,.
COc1cccc(N2CCN(CC(=O)c3c(C)[nH]c4ccccc34)CC2)c1,34,15*,-1,22*,17*,15*,.,-1,101,100,103,99,108
COc1ccc(CNC(=O)NCc2ccc(OC)c(OC)c2)cc1OC,37,105,64*,115,157*[activator],137,115*,-1,96,97,97,97,94
O=C(NCCc1ccccc1)c1ccc(-n2cnnn2)cc1,32,102,7,88,90,80,.,.,.,.,.,.,.
CCc1nnc(NC(=O)c2ccncc2)s1,8,93,10,86,93,91,.,.,.,.,.,.,.
CC(=O)Nc1ccc(Cc2nc3c([nH]2)c(=O)n(C)c(=O)n3C)cc1,.,20*,-1,-0.7*,?,1.1*,.,1,99,99,101,98,103
CN(C)CCCN(C(=O)c1ccco1)c1nc2ccc(F)cc2s1,15,104,12,103,?,102,.,.,.,.,.,.,.
O=C(NCCN1CCN(c2cccc(Cl)c2)CC1)C1CCCN(S(=O)(=O)c2cnc[nH]2)C1 (stereo not drawn),15,142*[activator],5,116,114,203,116*,.,.,.,.,.,.
CCOc1ccc(S(=O)(=O)NC2CCCCCC2)cc1,23,50*,5,46*,35*,38,.,-1,114,104,123,103,121
COc1cccc(CNC(=O)CCC2CCCN(C(=O)CCn3cncn3)C2)c1 (stereo not drawn),12,100,10,102,?,102,.,.,.,.,.,.,.
O=C(c1nn2c(C(F)(F)F)cc(-c3ccco3)nc2c1Br)N1CCCc2ccccc21,15,.,.,.,.,.,.,2,105,107,107,108,90
CCOC(=O)c1c(-c2cccs2)csc1NC(=O)CN(CC)CC,27,55*,2,46*,42*,38,.,-1,99,95,99,95,105
Cc1ccc(S(=O)(=O)N/N=C\c2cc([N+](=O)[O-])ccc2Cl)cc1,34,101,26,102,105,103,.,.,.,.,.,.,.
S=c1[nH]nc(-c2ccc3ccccc3n2)n1-c1ccc(Cl)cc1,12,114,4,110,119,177*[activator],110*,-2,91,101,92,95,99

# Compound activity: PubChem, NMMLSC
